# The list is not random: actives were taken first. Their share in the collection is about 1.6%.
# PREPL inhibitor = inhibitors of human prolyl oligopeptidase-like enzyme PREPL; recombinant PREPL, fluorescence polarization activity-based probe; inhibition, % at 5.96 µM; hit rate 0.68% among 320,000; AID 2751; in the data active means inhibition above about 43%;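 further: 0% = enzyme with DMSO and 100% = wells lacking enzyme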
# GRK2 inh = human GRK2 inhibition via aptamer displacement. bead flow cytometry, FAM-aptamer displacement from GRK2. inhibition of aptamer binding, % at 10 µM. hit rate 0.59% among 330,000. AID 488847;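 active means inhibition of aptamer binding above 40%, roughly 3 SD of noise, on plates passing a quality check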;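 further: median bead fluorescence of bound FAM aptamer so fluorescent compounds give negative values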
# Target sequence (P25098 whole entry, looked up): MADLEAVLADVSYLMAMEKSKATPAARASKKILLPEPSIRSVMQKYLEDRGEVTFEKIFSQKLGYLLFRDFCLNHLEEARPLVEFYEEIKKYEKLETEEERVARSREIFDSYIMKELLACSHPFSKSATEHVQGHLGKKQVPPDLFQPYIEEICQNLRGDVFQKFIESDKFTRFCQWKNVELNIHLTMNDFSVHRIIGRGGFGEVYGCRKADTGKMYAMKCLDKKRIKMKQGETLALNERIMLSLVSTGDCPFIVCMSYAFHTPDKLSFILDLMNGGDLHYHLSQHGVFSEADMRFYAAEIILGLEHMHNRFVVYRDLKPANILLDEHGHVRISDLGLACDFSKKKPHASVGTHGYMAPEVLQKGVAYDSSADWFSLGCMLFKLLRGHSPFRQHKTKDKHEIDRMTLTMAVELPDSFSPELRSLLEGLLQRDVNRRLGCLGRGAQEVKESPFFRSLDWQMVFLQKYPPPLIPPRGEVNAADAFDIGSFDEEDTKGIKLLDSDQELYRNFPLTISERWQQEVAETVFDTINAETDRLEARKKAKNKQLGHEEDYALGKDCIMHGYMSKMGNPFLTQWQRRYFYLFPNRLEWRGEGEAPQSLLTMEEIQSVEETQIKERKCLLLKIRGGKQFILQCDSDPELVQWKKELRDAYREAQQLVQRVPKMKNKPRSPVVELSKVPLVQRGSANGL
# GASC-1 inh = human JMJD2C demethylase inhibition; Q9H3R0; GST-JMJD2C(1-420) H3K9me3 demethylation, DELFIA europium; inhibition, % at 2.35 µM; hit rate 0.069% among 330,000;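 active means more than half of a compound's replicate wells show inhibition beyond 50%, single wells judged on their own value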;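 further: signal counts dimethyl H3K9 product captured on neutravidin plate; 0% = median of DMSO wells and 100% = 0.3 times that DMSO median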
# Pemphigus Ab inh = blocks pemphigus antibody binding to human desmoglein-3; binding (percent of control), % at 10 µM; hit rate 0.48% among 310,000; DSG3-coupled beads, scFv-anti-DSG3-GFP binding, flow cytometry; active compounds read low;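 active means binding more than 3 SD below its plate's average and above zero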;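 further: hits lower antibody fragment binding to DSG3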
# VLA-4 inh = inhibition in a human VLA-4 binding assay. hit rate 0.2% among 330,000. AID 2557. P13612. inhibition, % (about 7 µM as worked out from the volumes in the protocol). VLA-4 expressing cells, ligand binding flow cytometry; in the data active means inhibition above about 50%
# GRK2 inh confirm = confirmation of human GRK2 inhibitors displacing RNA aptamer; shares compounds with GRK2 inh; bead-bound GRK2, FAM-aptamer displacement, flow cytometry; aptamer displacement, % at 10 µM; hit rate 4% among 2,000; AID 504451;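 active means aptamer displacement above 40%, near three times the noise of non-fluorescent compounds, on plates passing quality checks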;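 further: negative values mostly reflect intrinsic compound fluorescence rather than true enhancement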
# Aptamer quench 1 = fluorescent aptamer quenching in GRK2 counter-screen dose response | fluorescence change (kMESF span), kMESF (test concentration not listed) | shares compounds with GRK2 inh | Fluorescent RNA aptamer beads, flow cytometry; active compounds read high | 110 tested, under 10 active;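 active means compounds whose bead fluorescence drops by more than 37 kMESF across the dose range, marking them as dye quenchers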
# Aptamer quench SP = quenches fluorescent RNA aptamer, GRK2 hit artifact; fluorescence response (% of DMSO), % at 10 µM; AID 504580; shares compounds with GRK2 inh; Carboxyfluorescein RNA aptamer on beads, flow cytometry quenching; active compounds read low; 2,000 tested, under 10 active;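 active means compounds that quench the bead-bound fluorescent RNA probe, cutting fluorescence to under half of the solvent control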;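 further: counterscreen run without GRK2 so only probe quenching by compound is measured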
# GRK2 CP2 = confirmation of human GRK2 inhibitors binding RNA aptamer site. shares compounds with GRK2 inh. bead-bound GRK2, FAM-aptamer displacement, flow cytometry. inhibition of aptamer binding, % at 10 µM. 360 tested, under 10 active. AID 504782;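 active means inhibition of aptamer binding above 40%, about triple the noise seen with nonglowing compounds, on plates passing quality control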;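 further: negative values mostly come from compounds that fluoresce themselves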
# FAM quench CP2 = aptamer fluorescence quenching in GRK2 counter-screen | shares compounds with GRK2 inh | carboxyfluorescein RNA aptamer beads, flow cytometry quenching; active compounds read low | fluorescence response vs DMSO, % at 10 µM | 360 tested, under 10 active;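 active means response vs DMSO under 50%, meaning signal dropped by over half, treated as fluorescence quencher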;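 further: labelled aptamer on streptavidin beads without GRK2 as a quench counter-screen; 100% = bead fluorescence of DMSO wells and lower means quenching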
# Active calls of the source: *; i = inactive; . = not tested or not shown.
SMILES,PREPL inhibitor,GRK2 inh,GASC-1 inh,Pemphigus Ab inh,VLA-4 inh,GRK2 inh confirm,Aptamer quench SP,others
CN(C)c1ccc(/C=N/N2C(=O)c3ccccc3C2=O)cc1,0.6,5.0,2.7,90.4,8.1,.,.,
NC(=O)C1CC(=O)N(c2ccc(OCc3ccc(Cl)c(Cl)c3)cc2)C1 (stereo not drawn),.,.,.,99.9,.,.,.,
NC(=O)c1ccsc1NC(=O)CS(=O)(=O)c1ccc(F)cc1,9.8,0.0,7.8,100.8,0.1,.,.,GRK2 CP2=9.2;FAM quench CP2=100.0
CCc1c(O)nc(SCC(=O)NCc2ccco2)[nH]c1=O,0.6,11.0,0.3,79.3,13.8,.,.,GRK2 CP2=0.8;FAM quench CP2=107.0
N/C(=N\OC(=O)c1cc(Cl)ccc1Cl)c1ccccn1,-3.5,100.0*,-0.3,101.2,2.6,-2.4,102.2,
Cc1ccc(CNC(=O)C2CCCN(Cc3cnn(-c4ccccc4)c3-n3cccc3)C2)cc1 (stereo not drawn),-27.1,5.0,-4.5,106.8,1.0,-4.2,99.2,
CN(CC(=O)Nc1c(Cl)cccc1Cl)C(=O)C1CSC2(C)CCC(=O)N12 (stereo not drawn),-0.9,1.0,9.9,102.6,-2.4,.,.,
CCOc1ccc(-c2cn[nH]c2N)cc1,14.6,4.0,10.7,.,-4.9,.,.,
CCCOc1ccc(CN(C(=O)c2cccc(OC)c2)C2CCS(=O)(=O)C2)cc1 (stereo not drawn),11.3,99.0*,-1.2,100.2,-1.9,1.5,96.8,
Cc1nn(-c2ccccc2)c(Cl)c1C(=O)NC1CCCCC1,18.0,1.0,-23.8,104.3,5.8,.,.,
CCC(/C=C1\Sc2ccc(OC)cc2N1CC)=C\c1sc2ccc(OC)cc2[n+]1CCCS(=O)(=O)[O-],-179.5,91.0*,-1.7,95.5,-57.3,84.9*,107.6,Aptamer quench 1=1.7
Cc1ccc(-c2onc3ccc(C4(C)OCCO4)cc23)cc1,1.1,1.0,14.3,97.9,10.4,.,.,
Cc1ccc(-c2nc(CS(=O)(=O)CC(=O)N3CCCCCC3)c(C)o2)cc1,17.8,73.0*,-6.0,82.2,-5.7,-4.4,102.9,
Cc1ccc(C(=O)Nc2cccc(C(=O)NCc3ccco3)c2)cc1,-13.1,0.0,1.7,.,21.2,33.8,102.9,Aptamer quench 1=6.2
Cc1ccc(-c2onc3ccc(C=O)cc23)cc1,-5.5,45.0*,-27.9,106.2,-4.6,0.2,99.5,
COc1ccc(CCNC(=O)CN(C)S(=O)(=O)c2ccc(OC)cc2)cc1,8.0,60.0*,25.3,107.4,-1.2,8.2,99.0,
CC(=O)c1ccc(NC(=O)CN2C(=O)NC(C)(c3ccc4c(c3)OCCO4)C2=O)cc1 (stereo not drawn),10.9,0.0,0.4,100.0,-5.5,.,.,
Cc1ccc(CC(=O)NCCN2CCOCC2)cc1,-1.8,0.0,-0.6,108.0,9.1,.,.,
O=C(c1ccc(Cl)cc1)n1c(NCc2ccccc2)n[nH]c1=S,-0.1,65.0*,-0.3,.,-0.6,-4.7,103.5,
O=C(CSc1cn(CCNC(=O)c2ccccc2)c2ccccc12)NCc1ccco1,6.0,72.0*,17.7,106.8,8.6,-3.2,102.8,
COc1ccc(CNC(=O)C2CC=CCC2C(=O)O)cc1OC (stereo not drawn),6.2,0.0,-2.4,.,10.4,.,.,GRK2 CP2=i;FAM quench CP2=103.0
CCn1c(SC(C)C(=O)O)nc2sc3c(c2c1=O)CCC3 (stereo not drawn),14.2,68.0*,-4.8,107.7,9.2,5.2,99.9,GRK2 CP2=9.0;FAM quench CP2=101.0
O=C(Nc1ccc2oc(-c3cccnc3)nc2c1)c1ccc2c(c1)OCCO2,10.3,60.0*,1.4,83.5,4.0,7.2,96.4,
Cn1c(SCC(=O)NCc2ccco2)nnc1-c1cccs1,-0.7,86.0*,-1.3,.,33.7,3.1,99.6,
O=C(NCc1ccco1)c1cccc(NC(=O)c2ccccc2)c1,1.9,0.0,-3.3,95.6,12.9,-3.2,106.3,
SMILES,PREPL inhibitor,GRK2 inh,GASC-1 inh,Pemphigus Ab inh,VLA-4 inh,GRK2 inh confirm,Aptamer quench SP,others
O=C(CSc1n[nH]c(-c2ccc(Br)cc2)n1)N1CCOCC1,7.7,20.0,-5.3,103.1,1.5,-1.9,100.8,
CC1CCN(C(=O)c2[nH]cnc2C(=O)Nc2cccc(Cl)c2)CC1,24.5,0.0,4.8,106.3,14.8,-3.8,102.9,Aptamer quench 1=-11.5
Cc1cc(/C=N/NC(N)=O)c(C)c(CO)c1,1.9,77.0*,2.0,103.5,6.6,2.9,98.2,
CN(C(=O)Cc1c(C(=O)O)n(C)c2ccccc12)c1ccc(Cl)cc1,-1.8,9.0,-25.3,96.9,2.5,0.0,97.5,
C[C@@H](NC(=O)c1[nH]cnc1C(=O)Nc1cccc(Cl)c1)c1ccccc1,-13.8,0.0,3.0,101.3,21.5,-2.1,100.2,
CC(C)CC(=O)Nc1ccnn1C1CCN(C(=O)c2ccc(Cl)cc2F)CC1,7.3,0.0,-3.0,104.3,3.0,.,.,
O=C(CSc1cn(CCNC(=O)c2cccs2)c2ccccc12)NC1CCCC1,2.0,0.0,13.9,106.0,18.5,.,.,GRK2 CP2=-0.1;FAM quench CP2=106.0
N=c1oc2cc(O)ccc2cc1C(=O)Nc1nc2ccccc2s1,13.5,30.0,-15.7,99.4,-77.9,-1.6,93.7,
O=C(c1ccccn1)C1CCCN(Cc2cn[nH]c2-c2cc3ccccc3o2)C1 (stereo not drawn),16.1,90.0*,-5.1,88.9,9.3,2.0,99.9,
Cc1ccc(-c2cc(C(=O)N/N=C/c3ccco3)[nH]n2)cc1,7.0,87.0*,4.0,105.4,-0.8,-0.7,100.3,
OCCN(Cc1ccccc1)CC1CC2C=CC1C2 (stereo not drawn),6.5,46.0*,2.5,91.3,7.8,-2.9,94.7,
COc1ccc(OCCOCCN2CCOCC2)cc1,11.0,56.0*,1.5,99.5,-1.3,0.7,98.7,
Cc1cc(C)nc(SCc2nnc(SCC(=O)O)n2-c2ccccc2)n1,7.2,3.0,-15.3,102.7,8.4,.,.,
O=C(O)CNS(=O)(=O)c1ccc2c3c(cccc13)C(=O)N2,.,78.0*,3.7,117.2,-13.0,-1.3,100.0,

# Assay outcomes: PubChem, several laboratories
